How the values were obtained:
[1] = target: Tyrosine-protein kinase receptor UFO (Homo sapiens) (UniProt P30530); details: at 1 µM
[2] = target: Tyrosine-protein kinase Blk (Homo sapiens) (UniProt P51451); details: at 0.1 µM
[3] = target: Tyrosine-protein kinase Blk (Homo sapiens) (UniProt P51451); details: at 1 µM
[4] = target: T1, Cytoplasmic tyrosine-protein kinase BMX (Homo sapiens) (UniProt P51813); details: at 0.1 µM
T1 sequence (whole entry): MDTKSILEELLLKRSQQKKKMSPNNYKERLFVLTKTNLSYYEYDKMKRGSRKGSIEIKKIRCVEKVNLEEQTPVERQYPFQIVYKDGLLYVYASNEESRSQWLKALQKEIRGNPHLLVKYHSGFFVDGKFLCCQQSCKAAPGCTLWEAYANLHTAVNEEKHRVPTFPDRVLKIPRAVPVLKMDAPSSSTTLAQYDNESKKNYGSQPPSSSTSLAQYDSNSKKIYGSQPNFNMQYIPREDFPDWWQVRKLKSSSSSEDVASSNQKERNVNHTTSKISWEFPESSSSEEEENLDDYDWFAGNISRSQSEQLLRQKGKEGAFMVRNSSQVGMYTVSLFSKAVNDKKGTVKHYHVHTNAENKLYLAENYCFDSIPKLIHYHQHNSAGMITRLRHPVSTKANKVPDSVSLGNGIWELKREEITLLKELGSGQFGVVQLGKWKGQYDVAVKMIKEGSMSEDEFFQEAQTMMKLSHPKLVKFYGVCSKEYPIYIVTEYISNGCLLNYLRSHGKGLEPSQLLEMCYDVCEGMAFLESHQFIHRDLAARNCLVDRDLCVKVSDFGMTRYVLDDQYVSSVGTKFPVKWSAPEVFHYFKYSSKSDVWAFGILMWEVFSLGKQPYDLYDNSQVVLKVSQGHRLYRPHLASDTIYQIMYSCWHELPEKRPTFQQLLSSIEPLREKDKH

[5] = target: T1, Cytoplasmic tyrosine-protein kinase BMX (Homo sapiens); details: at 1 µM
[6] = target: Protein-tyrosine kinase 6 (Homo sapiens) (UniProt Q13882); details: at 0.1 µM
Chain of Protein-tyrosine kinase 6 (Homo sapiens) (Q13882 whole entry, looked up): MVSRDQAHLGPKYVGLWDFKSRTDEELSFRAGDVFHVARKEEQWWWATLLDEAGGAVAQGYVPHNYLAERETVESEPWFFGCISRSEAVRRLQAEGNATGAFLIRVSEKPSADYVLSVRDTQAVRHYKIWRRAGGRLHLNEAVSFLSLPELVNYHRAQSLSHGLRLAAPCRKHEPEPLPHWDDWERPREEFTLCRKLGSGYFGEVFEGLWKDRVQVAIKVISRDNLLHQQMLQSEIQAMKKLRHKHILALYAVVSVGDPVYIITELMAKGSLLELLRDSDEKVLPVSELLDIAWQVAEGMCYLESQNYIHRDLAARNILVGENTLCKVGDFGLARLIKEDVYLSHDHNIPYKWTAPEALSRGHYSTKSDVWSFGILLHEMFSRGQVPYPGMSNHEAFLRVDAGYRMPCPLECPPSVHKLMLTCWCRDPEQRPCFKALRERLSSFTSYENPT

[7] = target: Protein-tyrosine kinase 6 (Homo sapiens) (UniProt Q13882); details: at 1 µM
[8] = target: Tyrosine-protein kinase BTK (Homo sapiens) (UniProt Q06187); details: at 0.1 µM
Chain of Tyrosine-protein kinase BTK (Homo sapiens) (Q06187 whole entry): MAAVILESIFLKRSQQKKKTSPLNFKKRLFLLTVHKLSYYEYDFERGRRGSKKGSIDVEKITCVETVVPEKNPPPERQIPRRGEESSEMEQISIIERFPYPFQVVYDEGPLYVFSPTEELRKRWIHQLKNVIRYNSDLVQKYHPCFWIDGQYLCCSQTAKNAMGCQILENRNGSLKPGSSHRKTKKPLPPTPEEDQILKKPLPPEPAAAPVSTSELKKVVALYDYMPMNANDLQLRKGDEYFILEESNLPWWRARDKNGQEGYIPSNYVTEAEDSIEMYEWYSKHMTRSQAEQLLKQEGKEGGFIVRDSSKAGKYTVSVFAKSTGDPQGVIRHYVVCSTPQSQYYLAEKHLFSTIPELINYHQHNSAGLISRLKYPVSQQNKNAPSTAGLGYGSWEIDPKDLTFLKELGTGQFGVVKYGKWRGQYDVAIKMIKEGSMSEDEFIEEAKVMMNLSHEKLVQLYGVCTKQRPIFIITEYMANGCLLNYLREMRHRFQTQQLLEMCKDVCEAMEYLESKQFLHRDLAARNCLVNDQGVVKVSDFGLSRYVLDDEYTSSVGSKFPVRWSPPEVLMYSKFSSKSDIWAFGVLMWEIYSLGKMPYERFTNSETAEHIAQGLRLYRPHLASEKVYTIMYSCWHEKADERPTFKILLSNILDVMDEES

[9] = target: Tyrosine-protein kinase BTK (Homo sapiens) (UniProt Q06187); details: at 1 µM
[10] = target: Tyrosine-protein kinase CSK (Homo sapiens) (UniProt P41240); details: at 0.1 µM
Chain of Tyrosine-protein kinase CSK (Homo sapiens) (P41240 2-450 limits assumed): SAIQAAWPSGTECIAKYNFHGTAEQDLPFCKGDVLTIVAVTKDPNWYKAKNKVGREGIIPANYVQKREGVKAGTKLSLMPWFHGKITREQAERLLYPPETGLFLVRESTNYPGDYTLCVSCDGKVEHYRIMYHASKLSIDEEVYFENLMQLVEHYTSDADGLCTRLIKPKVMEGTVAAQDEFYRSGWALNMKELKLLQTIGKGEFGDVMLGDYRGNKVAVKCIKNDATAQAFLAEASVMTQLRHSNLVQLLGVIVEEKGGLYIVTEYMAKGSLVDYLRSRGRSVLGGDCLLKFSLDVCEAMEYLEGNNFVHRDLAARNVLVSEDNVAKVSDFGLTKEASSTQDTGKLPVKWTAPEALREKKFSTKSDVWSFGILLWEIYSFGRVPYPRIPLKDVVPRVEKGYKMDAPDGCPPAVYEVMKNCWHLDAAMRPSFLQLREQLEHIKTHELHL

[11] = target: Tyrosine-protein kinase CSK (Homo sapiens) (UniProt P41240); details: at 1 µM
[12] = target: T2, Discoidin domain-containing receptor 2 (Homo sapiens) (UniProt Q16832); details: at 0.1 µM
T2 sequence (whole entry): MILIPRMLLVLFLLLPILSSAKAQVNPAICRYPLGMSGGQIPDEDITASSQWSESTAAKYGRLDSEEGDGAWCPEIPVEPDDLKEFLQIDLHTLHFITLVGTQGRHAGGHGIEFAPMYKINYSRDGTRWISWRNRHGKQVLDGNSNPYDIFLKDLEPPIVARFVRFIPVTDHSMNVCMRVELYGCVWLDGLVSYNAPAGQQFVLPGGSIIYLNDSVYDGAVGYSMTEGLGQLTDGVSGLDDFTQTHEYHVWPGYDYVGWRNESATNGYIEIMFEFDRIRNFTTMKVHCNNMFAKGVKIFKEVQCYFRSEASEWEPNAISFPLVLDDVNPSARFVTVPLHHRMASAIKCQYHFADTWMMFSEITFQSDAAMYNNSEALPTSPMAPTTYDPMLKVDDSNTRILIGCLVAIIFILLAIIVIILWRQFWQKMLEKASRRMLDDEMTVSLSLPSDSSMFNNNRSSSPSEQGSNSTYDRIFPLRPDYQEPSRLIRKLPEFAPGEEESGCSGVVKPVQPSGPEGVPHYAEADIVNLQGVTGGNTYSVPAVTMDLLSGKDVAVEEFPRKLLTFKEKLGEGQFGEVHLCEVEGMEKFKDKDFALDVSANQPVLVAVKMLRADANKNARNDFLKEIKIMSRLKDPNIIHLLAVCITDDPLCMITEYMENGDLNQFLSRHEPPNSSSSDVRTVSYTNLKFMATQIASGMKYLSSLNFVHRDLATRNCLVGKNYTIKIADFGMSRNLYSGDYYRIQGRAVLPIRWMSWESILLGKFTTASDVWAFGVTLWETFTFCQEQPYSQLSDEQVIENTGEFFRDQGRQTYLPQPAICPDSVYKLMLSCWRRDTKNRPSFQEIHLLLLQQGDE

[13] = target: T2, Discoidin domain-containing receptor 2 (Homo sapiens); details: at 1 µM
[14] = target: Epidermal growth factor receptor (Homo sapiens) (UniProt P00533); details: at 0.1 µM
Chain of Epidermal growth factor receptor (Homo sapiens) (P00533 whole entry): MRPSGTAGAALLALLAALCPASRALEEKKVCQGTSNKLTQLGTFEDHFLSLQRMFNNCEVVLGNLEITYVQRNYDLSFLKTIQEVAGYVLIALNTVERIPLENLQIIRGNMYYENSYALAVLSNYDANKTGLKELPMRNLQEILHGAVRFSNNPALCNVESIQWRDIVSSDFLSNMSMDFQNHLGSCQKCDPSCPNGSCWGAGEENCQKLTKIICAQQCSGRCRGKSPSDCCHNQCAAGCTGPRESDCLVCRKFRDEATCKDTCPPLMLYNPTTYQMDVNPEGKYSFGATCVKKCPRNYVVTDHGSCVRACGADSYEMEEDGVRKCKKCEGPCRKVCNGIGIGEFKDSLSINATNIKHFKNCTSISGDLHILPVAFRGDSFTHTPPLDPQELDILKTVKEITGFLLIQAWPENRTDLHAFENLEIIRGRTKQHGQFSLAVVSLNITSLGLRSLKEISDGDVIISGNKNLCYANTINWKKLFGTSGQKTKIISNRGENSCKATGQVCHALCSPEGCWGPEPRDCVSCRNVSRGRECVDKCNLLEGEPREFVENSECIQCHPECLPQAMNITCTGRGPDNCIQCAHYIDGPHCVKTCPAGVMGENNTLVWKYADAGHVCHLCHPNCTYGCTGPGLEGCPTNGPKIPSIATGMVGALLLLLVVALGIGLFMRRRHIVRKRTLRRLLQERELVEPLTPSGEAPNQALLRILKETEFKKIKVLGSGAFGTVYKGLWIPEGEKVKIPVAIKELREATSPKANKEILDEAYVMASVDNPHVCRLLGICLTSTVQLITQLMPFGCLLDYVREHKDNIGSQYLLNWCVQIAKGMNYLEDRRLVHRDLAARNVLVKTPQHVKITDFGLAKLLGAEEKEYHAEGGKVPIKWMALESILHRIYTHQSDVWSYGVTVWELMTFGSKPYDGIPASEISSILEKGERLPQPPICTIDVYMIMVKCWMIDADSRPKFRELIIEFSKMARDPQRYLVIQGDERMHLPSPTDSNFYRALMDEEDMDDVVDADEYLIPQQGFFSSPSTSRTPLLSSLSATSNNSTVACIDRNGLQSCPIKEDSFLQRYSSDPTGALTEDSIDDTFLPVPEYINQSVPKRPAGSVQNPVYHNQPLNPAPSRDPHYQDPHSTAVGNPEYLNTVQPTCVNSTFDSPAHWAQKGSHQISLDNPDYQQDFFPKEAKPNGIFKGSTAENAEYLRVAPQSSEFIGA

[15] = target: Epidermal growth factor receptor (Homo sapiens) (UniProt P00533); details: at 1 µM
[16] = system: Epidermal growth factor receptor (Homo sapiens), P00533 [L858R]; details: at 0.1 µM
Chain of Epidermal growth factor receptor (Homo sapiens), P00533 [L858R] (P00533 whole entry L858R): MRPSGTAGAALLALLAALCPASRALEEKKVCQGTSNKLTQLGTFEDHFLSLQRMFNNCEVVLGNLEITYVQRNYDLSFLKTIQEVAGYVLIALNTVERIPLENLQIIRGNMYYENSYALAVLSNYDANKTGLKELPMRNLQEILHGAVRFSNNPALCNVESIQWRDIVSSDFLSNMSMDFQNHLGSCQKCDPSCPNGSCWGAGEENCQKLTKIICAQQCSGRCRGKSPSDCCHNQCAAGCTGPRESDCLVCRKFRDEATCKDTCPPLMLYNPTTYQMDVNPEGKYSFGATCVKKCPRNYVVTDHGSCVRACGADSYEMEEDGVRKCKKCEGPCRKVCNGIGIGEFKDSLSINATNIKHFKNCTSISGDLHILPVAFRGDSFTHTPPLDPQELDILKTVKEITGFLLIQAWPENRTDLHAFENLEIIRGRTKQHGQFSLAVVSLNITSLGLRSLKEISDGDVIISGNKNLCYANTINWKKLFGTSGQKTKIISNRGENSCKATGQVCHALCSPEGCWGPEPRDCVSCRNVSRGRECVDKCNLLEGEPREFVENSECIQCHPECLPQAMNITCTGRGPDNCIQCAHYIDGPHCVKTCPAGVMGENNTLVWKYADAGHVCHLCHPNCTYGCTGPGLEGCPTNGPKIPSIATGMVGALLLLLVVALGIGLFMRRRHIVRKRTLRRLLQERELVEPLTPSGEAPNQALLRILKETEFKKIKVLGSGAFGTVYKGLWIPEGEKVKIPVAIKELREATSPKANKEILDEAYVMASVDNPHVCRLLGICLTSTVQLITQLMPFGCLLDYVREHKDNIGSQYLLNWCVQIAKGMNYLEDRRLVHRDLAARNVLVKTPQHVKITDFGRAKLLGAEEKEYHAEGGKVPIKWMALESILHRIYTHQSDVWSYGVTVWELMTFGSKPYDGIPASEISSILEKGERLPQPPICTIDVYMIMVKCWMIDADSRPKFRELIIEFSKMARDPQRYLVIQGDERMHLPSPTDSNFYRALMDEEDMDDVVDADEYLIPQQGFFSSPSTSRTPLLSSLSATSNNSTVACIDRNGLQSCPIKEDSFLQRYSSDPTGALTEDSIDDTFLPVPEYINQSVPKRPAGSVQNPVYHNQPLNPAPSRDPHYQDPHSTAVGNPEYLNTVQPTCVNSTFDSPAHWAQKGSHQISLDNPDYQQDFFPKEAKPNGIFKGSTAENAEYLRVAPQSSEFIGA

[17] = system: Epidermal growth factor receptor (Homo sapiens), P00533 [L858R]; details: at 1 µM
[18] = system: Epidermal growth factor receptor (Homo sapiens), P00533 [L861Q]; details: at 0.1 µM
[19] = system: Epidermal growth factor receptor (Homo sapiens), P00533 [L861Q]; details: at 1 µM
[20] = system: Epidermal growth factor receptor (Homo sapiens), P00533 [T790M]; details: at 0.1 µM

Chain of Tyrosine-protein kinase Blk (Homo sapiens) (P51451 2-505 limits assumed): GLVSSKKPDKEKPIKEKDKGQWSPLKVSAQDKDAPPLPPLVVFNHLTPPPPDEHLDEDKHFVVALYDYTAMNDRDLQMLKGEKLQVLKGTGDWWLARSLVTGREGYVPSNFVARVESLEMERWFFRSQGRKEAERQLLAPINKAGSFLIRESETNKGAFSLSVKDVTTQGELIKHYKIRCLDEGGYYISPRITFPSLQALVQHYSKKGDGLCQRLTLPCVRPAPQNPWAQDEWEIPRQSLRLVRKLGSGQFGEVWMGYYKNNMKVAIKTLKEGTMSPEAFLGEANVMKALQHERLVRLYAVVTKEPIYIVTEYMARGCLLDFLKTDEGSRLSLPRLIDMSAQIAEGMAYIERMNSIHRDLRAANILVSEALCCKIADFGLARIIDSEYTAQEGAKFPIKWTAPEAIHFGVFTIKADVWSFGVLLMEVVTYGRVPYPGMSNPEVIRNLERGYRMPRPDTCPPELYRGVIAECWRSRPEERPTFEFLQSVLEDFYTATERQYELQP

SMILES | inhibition [1] [%] | inhibition [2] [%] | inhibition [3] [%] | inhibition [4] [%] | inhibition [5] [%] | inhibition [6] [%] | inhibition [7] [%] | inhibition [8] [%] | inhibition [9] [%] | inhibition [10] [%] | inhibition [11] [%] | inhibition [12] [%] | inhibition [13] [%] | inhibition [14] [%] | inhibition [15] [%] | inhibition [16] [%] | inhibition [17] [%] | inhibition [18] [%] | inhibition [19] [%] | inhibition [20] [%]
CN(C)C(=O)O[C@@H]1CN[C@@H](C#Cc2cc3ncnc(Nc4ccc(OCc5cccc(F)c5)c(Cl)c4)c3s2)C1 | 2.48 | 2.22 | 3.83 | 1.11 | 3.41 | -0.15 | 2.41 | -0.22 | 1.84 | -1.53 | -1.42 | 1.79 | 3.36 | – | – | – | – | – | – | –
Cc1ccc(NC(=O)CC2CC2)cc1-c1ccc(C(=O)NCC2CC2)cc1 | -1.55 | 2.42 | 2.73 | 1.08 | 5.01 | 4.58 | 5.79 | 1.4 | 2.39 | 4.41 | 5.95 | 2.18 | 5.56 | 0.19 | 2.75 | 3.95 | 4.15 | 1.88 | 4.52 | 2.03
COc1cccc(-n2ncc3c(N/N=C/c4ccc(S(C)(=O)=O)cc4)ncnc32)c1 | 1.34 | 7.91 | 38.4 | 10.1 | 30.7 | 6.33 | 26.8 | -4.35 | -3.39 | 5.8 | 18.2 | 1.49 | 7.83 | 6.5 | 22.6 | 29.7 | 57.8 | 8.34 | 20.6 | 0.29
NS(=O)(=O)c1ccc(-c2cc3ccncc3cc2OCc2ccccc2)cc1 | -1.13 | 2.2 | 3.91 | 4.23 | 4.75 | 2.61 | 5.54 | 0.49 | -0.08 | 4.58 | 5.2 | 1.3 | 2.48 | -0.53 | 2.78 | 5.04 | 12.6 | 3.81 | 5.67 | 1.46
